Records with an inconclusive call do not appear. Calls of active or inactive are those of the source. How the source made its calls, unless noted: active means hit-call score of the fitted dose curve at least 0.9, where 1 is the maximum; inactive means score below 0.9.
Tests used:
[1] = target: Peroxisome proliferator-activated receptor gamma (Homo sapiens) (UniProt P37231); assay: OT_PPARg_PPARgSRC1_0480: Odyssey Thera (OT) 8-hour Protein-Complementation Assay for Peroxisome Proliferator-activated Receptor Gamma / SRC-1 Co-activator (AID 2283387; active means hit-call score of the fitted dose curve at least 0.9, where 1 is the maximum;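 further: nuclear to cytoplasmic split Venus YFP fluorescence ratio reporting PPARg SRC-1 interaction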)
Summary of the method: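 Protein-fragment complementation in HEK293T: Venus YFP halves (residues 1-158, 159-239, mutated to IFP1/IFP2) fused to PPARg/SRC-1. 8 h exposure; N/C ratio at 488 nm; DMSO negative control.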

[2] = target: Peroxisome proliferator-activated receptor gamma (Homo sapiens) (UniProt P37231); assay: OT_PPARg_PPARgSRC1_1440: Odyssey Thera (OT) 24-hour Protein-Complementation Assay for Peroxisome Proliferator-activated Receptor Gamma/ SRC-1 Co-activator (AID 2283388; active means hit-call score of the fitted dose curve at least 0.9, where 1 is the maximum;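 further: nuclear to cytoplasmic ratio of reconstituted Venus YFP fluorescence in fixed imaged cells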)
Summary of the method: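 Transient HEK293T, YFP fragments 1-158/159-239 (mutant IFP1/IFP2) fused to PPARg/SRC-1; 24 h dosing; fix 4% formaldehyde, Draq5; Opera imaging 488/635 nm; N/C ratio, gain vs DMSO.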

[3] = CEETOX_H295R_11DCORT: CeeTox H295R High-throughput Steroidogenesis Assay for 11-Deoxycortisol (11DCORT) (AID 2283432); conditions: actives raise or lower the signal;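 on AC50: human adrenal H295R cells prestimulated with 10 µM forskolin for 48 h; 11-deoxycortisol secreted into the medium measured by LC-MS/MS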
Summary of the method: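 Adrenal carcinoma line H295R, run per OECD 456 with minor changes, was forskolin-stimulated (10 uM, 48 h) before a 48 h chemical exposure at 0.1% DMSO. Secreted 11-deoxycortisol was quantified by HPLC-MS/MS.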

[4] = CEETOX_H295R_OHPREG: CeeTox H295R High-throughput Steroidogenesis Assay for OH-Pregnenolone (OHPREG) (AID 2283434); conditions: actives raise or lower the signal
Summary of the method: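 Readout: HPLC-MS/MS of 17alpha-hydroxypregnenolone in medium after 48 h chemical exposure of H295R cells pretreated with forskolin. Values fitted bidirectionally relative to DMSO; chemicals reducing viability to 20–70% were retested after 10-fold dilution.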

[5] = CEETOX_H295R_OHPROG: CeeTox H295R High-throughput Steroidogenesis Assay for OH-Progesterone (OHPROG) (AID 2283435); conditions: actives raise or lower the signal;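 on AC50: human adrenal H295R cells primed 48 h with 10 µM forskolin; 17alpha-hydroxyprogesterone secreted into medium measured by HPLC-MS/MS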
Summary of the method: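 Steps: seed H295R cells and adhere overnight; stimulate with 10 uM forskolin for 48 h; replace with chemical-containing medium (0.1% DMSO) for 48 h; extract medium with MTBE; quantify 17alpha-hydroxyprogesterone by reverse-phase C18 HPLC-MS/MS against a 7-point curve.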

[6] = CEETOX_H295R_CORTIC: CeeTox H295R High-throughput Steroidogenesis Assay for Corticosterone (CORTIC) (AID 2283437); conditions: actives raise or lower the signal;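 further: corticosterone secreted into medium quantified by mass spectrometry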;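 on AC50: human H295R adrenal cells prestimulated with forskolin before chemical exposure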
Summary of the method: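 Steps: seed H295R, adhere overnight; 10 uM forskolin 48 h; replace with chemical (0.1% DMSO) 48 h; extract medium with MTBE; quantify corticosterone by HPLC-MS/MS; score bidirectionally vs DMSO.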

[7] = CEETOX_H295R_CORTISOL: CeeTox H295R High-throughput Steroidogenesis Assay for Cortisol (AID 2283438); conditions: actives raise or lower the signal
Summary of the method: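 Cortisol synthesis by H295R cells is measured 48 h after chemical dosing, following a 48 h stimulation with 10 uM forskolin. Hormone is extracted and quantified by HPLC-MS/MS, and activity is fitted bidirectionally against the DMSO control.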

[8] = CEETOX_H295R_DOC: CeeTox H295R High-throughput Steroidogenesis Assay for DOC (AID 2283439); conditions: actives raise or lower the signal
Summary of the method: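 Steps: seed H295R, adhere overnight; 10 uM forskolin 48 h; replace with chemical medium (0.1% DMSO) 48 h; collect medium, MTBE extraction, HPLC-MS/MS for DOC. Viability then checked by MTT; cytotoxic chemicals diluted until viability ≥70%.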

[9] = CEETOX_H295R_ESTRADIOL: CeeTox H295R High-throughput Steroidogenesis Assay for Estradiol (AID 2283440); conditions: actives raise or lower the signal;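 further: estradiol secreted into medium quantified by LC-MS/MS after dansyl derivatisation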
Summary of the method: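 Following OECD 456 with minor changes, H295R cells received 10 uM forskolin for 48 h and then test chemical for 48 h. Hormone output was read by HPLC-MS/MS, with cytotoxic concentrations diluted until MTT viability reached ≥70%.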

[10] = CEETOX_H295R_ESTRONE: CeeTox H295R High-throughput Steroidogenesis Assay for Estrone (AID 2283441); conditions: actives raise or lower the signal;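 on AC50: human adrenal H295R cells prestimulated with forskolin for two days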
Summary of the method: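 Estrone secreted into medium quantified by LC-MS/MS after dansyl chloride derivatization, following 48 h chemical exposure (0.1% DMSO final) of forskolin-prestimulated (10 uM, 48 h) H295R cells; gain or loss fitted against DMSO; MTT viability in same wells.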

[11] = CEETOX_H295R_PROG: CeeTox H295R High-throughput Steroidogenesis Assay for Progesterone (PROG) (AID 2283442); conditions: actives raise or lower the signal;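 on AC50: human H295R adrenal cells primed with 10 µM forskolin before dosing; progesterone secreted into medium by H295R cells measured by HPLC-MS/MS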
Summary of the method: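 Adrenal H295R line, forskolin-stimulated (10 uM, 48 h) before dosing. 48 h exposure, 0.1% DMSO vehicle. Secreted progesterone by reverse-phase HPLC with ESI+ MS/MS quantification; DMSO-normalised bidirectional curve fit.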

[12] = read-out: Tumor necrosis factor receptor superfamily member 6 (Homo sapiens) (UniProt P25445); assay: LTEA_HepaRG_FAS: Life Technologies and Expression Analysis (LTEA) Assay for Fas cell surface death receptor (FAS) using HepaRG (AID 2283447); conditions: mRNA level, 48 h; actives raise or lower the signal
Summary of the method: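 Differentiated human HepaRG cells, pre-cultured 48 h, were exposed in duplicate for 48 h to 8-point half-log concentrations (top 100 uM, 0.5% DMSO) in serum-free induction medium; FAS mRNA measured by qRT-PCR, normalized to ACTB/GAPDH/POLR2A, bidirectional fit versus DMSO.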

[13] = read-out: Fatty acid synthase (Homo sapiens) (UniProt P49327); assay: LTEA_HepaRG_FASN: Life Technologies and Expression Analysis (LTEA) Assay for Fatty Acid Synthase (FASN) using HepaRG (AID 2283448); conditions: mRNA level, 48 h; actives raise or lower the signal
Summary of the method: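 Cells were plated, cultured 48 h, switched to serum-free induction medium, then dosed in duplicate (max 100 uM, half-log dilutions, 0.5% DMSO) for 48 h. RNA was then isolated and FASN quantified by qRT-PCR.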

[14] = read-out: Cyclin D2 (CCND2), CCND2 (gene 894); assay: LTEA_HepaRG_CCND2: Life Technologies and Expression Analysis (LTEA) Assay for Cyclin D2 (CCND2) using HepaRG (AID 2283449); conditions: mRNA level, 48 h; actives raise or lower the signal;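 further: CCND2 transcript measured by TaqMan qRT-PCR and normalised to three housekeeping genes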
Summary of the method: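 In this HepaRG study, an eight-point concentration series (max 100 uM, 0.5% DMSO) is applied for 48 h. CCND2 mRNA change is derived by qRT-PCR normalised to ACTB, GAPDH and POLR2A.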

[15] = read-out: Cyclin Dependent Kinase Inhibitor 1A (CDKN1A), CDKN1A (gene 1026); assay: LTEA_HepaRG_CDKN1A: Life Technologies and Expression Analysis (LTEA) Assay for Cyclin Dependent Kinase Inhibitor 1A (CDKN1A) using HepaRG (AID 2283450); conditions: mRNA level, 48 h; actives raise or lower the signal
Summary of the method: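 Cryopreserved HepaRG cells were plated and cultured 48 h, then switched to serum-free induction medium. Chemicals (eight half-log concentrations, top 100 uM, 0.5% DMSO) were applied for 48 h. Lysates underwent qRT-PCR for CDKN1A with housekeeping normalization.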

[16] = read-out: Cyclin D1 (CCND1), CCND1 (gene 595); assay: LTEA_HepaRG_CCND1: Life Technologies and Expression Analysis (LTEA) Assay for Cyclin D1 (CCND1) using HepaRG (AID 2283451); conditions: mRNA level, 48 h; actives raise or lower the signal;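 on AC50: TaqMan qRT-PCR transcript level normalised to ACTB GAPDH and POLR2A housekeeping genes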
Summary of the method: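 Human liver HepaRG line; 48 h dosing, 8 conc. ≤100 uM, 0.5% DMSO; TaqMan qRT-PCR mRNA, 3 housekeeping genes; bidirectional curve fit vs DMSO.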

[17] = read-out: catalase (CAT), CAT (gene 847); assay: LTEA_HepaRG_CAT: Life Technologies and Expression Analysis (LTEA) Assay for catalase (CAT) using HepaRG (AID 2283452); conditions: mRNA level, 48 h; actives raise or lower the signal;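 on AC50: TaqMan qRT-PCR signal normalized to ACTB GAPDH and POLR2A housekeeping genes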
Summary of the method: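 Differentiated HepaRG cells in serum-free induction medium were dosed 48 h in duplicate, eight half-log concentrations from 100 uM in 0.5% DMSO. Transcript measured by TaqMan qRT-PCR, normalised to ACTB/GAPDH/POLR2A, fitted bidirectionally against DMSO.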

[18] = read-out: flavin-containing dimethylaniline monooxygenases 3 (FMO3), FMO3 (gene 2328); assay: LTEA_HepaRG_FMO3: Life Technologies and Expression Analysis (LTEA) Assay for flavin-containing dimethylaniline monooxygenases 3 (FMO3) using HepaRG (AID 2283453); conditions: mRNA level, 48 h; actives raise or lower the signal;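 on AC50: FMO3 transcript by TaqMan qRT-PCR normalized to ACTB GAPDH and POLR2A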
Summary of the method: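 FMO3 transcript quantified by TaqMan qRT-PCR against three housekeeping genes after 48 h chemical exposure of HepaRG cells. Eight-point half-log series, top 100 uM, 0.5% DMSO vehicle; phenobarbital 1mM induction control; up- or down-regulation fitted.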

[19] = read-out: Cytochrome P450 (CYP1A1), CYP1A1 (gene 1543); assay: LTEA_HepaRG_CYP1A1: Life Technologies and Expression Analysis (LTEA) Assay for Cytochrome P450 (CYP1A1) using HepaRG (AID 2283454); conditions: mRNA level, 48 h; actives raise or lower the signal
Summary of the method: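 Induction of CYP1A1 mRNA in a human hepatic cell line was measured 48 h after dosing, with 1 mM phenobarbital as induction positive control and 0.5% DMSO vehicle as baseline for bidirectional curve fitting.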

[20] = CEETOX_H295R_ANDR: CeeTox H295R High-throughput Steroidogenesis Assay for Androstenedione (ANDR) (AID 2283436); conditions: actives raise or lower the signal;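 further: human H295R adrenal cells exposed for 48 h with androstenedione measured in medium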
Summary of the method: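 Steroidogenesis in H295R adrenal cells after 48 h dosing; androstenedione quantified by LC-MS/MS, with DMSO as negative control and baseline for bidirectional curve fitting.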

Measured: AC50

Sequence of Fatty acid synthase (Homo sapiens) (P49327 whole entry, looked up): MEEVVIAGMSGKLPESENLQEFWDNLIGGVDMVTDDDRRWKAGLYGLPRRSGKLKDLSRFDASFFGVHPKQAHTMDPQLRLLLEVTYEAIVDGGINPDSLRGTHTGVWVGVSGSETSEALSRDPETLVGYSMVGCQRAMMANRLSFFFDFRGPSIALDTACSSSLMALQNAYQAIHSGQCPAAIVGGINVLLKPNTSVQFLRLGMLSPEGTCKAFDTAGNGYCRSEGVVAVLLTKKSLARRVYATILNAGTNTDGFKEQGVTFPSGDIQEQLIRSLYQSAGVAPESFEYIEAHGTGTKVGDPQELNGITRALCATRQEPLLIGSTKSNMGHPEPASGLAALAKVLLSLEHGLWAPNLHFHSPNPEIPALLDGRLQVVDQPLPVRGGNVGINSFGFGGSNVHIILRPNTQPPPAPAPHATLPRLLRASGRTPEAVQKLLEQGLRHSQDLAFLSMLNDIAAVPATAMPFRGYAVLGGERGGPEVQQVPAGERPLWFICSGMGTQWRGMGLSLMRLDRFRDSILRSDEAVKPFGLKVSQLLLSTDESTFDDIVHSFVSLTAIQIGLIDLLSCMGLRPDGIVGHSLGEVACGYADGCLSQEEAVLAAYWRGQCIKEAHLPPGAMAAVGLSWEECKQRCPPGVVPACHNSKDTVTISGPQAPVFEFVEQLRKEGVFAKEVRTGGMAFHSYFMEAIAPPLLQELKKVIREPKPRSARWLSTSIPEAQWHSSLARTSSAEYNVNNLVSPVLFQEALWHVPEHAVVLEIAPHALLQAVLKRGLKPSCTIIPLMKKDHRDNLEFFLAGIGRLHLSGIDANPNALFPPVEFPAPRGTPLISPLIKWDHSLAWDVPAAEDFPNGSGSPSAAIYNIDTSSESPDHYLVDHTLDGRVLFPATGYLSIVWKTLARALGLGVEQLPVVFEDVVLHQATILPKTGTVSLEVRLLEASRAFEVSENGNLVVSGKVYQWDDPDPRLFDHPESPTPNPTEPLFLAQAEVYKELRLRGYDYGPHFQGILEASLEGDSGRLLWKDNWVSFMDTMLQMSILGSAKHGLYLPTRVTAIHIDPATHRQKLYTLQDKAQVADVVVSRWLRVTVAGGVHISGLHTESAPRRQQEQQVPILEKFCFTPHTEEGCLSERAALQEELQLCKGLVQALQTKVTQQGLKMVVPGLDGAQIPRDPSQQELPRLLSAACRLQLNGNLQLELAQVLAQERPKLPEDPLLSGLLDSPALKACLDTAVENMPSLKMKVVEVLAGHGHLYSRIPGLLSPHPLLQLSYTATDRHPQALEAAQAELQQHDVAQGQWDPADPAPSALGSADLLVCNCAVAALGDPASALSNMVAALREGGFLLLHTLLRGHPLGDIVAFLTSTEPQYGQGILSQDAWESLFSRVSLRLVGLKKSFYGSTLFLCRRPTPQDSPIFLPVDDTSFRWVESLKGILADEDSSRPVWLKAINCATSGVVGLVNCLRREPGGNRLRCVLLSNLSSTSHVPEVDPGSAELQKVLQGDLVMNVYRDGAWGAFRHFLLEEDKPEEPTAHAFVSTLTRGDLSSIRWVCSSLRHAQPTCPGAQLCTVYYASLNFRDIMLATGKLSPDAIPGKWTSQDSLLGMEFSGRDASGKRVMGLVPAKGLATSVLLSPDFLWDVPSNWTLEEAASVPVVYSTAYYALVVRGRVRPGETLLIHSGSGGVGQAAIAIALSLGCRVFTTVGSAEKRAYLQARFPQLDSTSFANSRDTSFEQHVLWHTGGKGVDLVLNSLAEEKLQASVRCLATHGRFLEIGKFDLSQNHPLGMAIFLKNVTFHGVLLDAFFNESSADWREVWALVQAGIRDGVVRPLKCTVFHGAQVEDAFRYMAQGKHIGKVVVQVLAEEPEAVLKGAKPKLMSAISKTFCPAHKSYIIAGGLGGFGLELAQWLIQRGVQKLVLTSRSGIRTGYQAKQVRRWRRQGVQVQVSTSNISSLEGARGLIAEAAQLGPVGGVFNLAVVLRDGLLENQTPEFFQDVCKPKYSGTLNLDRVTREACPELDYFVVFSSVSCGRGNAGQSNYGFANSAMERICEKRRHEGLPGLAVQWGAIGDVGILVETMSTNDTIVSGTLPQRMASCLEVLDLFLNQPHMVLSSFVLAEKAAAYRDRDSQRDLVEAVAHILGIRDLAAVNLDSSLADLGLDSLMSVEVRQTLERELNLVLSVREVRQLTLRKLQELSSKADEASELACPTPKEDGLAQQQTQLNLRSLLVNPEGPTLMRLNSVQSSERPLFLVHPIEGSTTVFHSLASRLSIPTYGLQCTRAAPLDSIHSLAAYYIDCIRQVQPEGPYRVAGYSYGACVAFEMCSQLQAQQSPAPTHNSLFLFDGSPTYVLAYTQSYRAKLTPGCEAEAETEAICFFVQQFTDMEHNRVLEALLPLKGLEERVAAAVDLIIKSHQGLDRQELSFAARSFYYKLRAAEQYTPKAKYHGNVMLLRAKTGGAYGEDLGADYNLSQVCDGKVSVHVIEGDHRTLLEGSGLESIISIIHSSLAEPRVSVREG
Sequence of Peroxisome proliferator-activated receptor gamma (Homo sapiens) (P37231 whole entry, looked up, the tested form may be a part): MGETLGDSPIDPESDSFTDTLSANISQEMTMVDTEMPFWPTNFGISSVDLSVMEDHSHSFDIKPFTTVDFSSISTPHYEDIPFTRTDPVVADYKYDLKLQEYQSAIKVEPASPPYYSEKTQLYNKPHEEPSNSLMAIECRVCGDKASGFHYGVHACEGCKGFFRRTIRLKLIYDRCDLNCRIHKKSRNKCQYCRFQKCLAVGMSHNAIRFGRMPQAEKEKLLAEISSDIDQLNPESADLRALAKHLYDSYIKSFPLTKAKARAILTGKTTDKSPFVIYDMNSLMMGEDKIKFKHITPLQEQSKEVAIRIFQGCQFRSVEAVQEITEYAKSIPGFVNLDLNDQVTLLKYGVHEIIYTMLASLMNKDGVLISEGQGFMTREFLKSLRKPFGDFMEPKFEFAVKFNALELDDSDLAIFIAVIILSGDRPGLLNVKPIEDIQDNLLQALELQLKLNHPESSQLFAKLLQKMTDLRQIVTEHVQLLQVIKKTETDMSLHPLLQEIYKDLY

O=c1[nH]c2ccc(S(=O)CCN3CCC(Cc4ccc(F)cc4)CC3)cc2o1 (stereo not given)
active: [3] 5.59 µM | [4] 3.63 µM | [5] 5.68 µM | [6] 1.56 µM | [7] 6.88 µM | [17] 67.3 µM | [18] 72.9 µM | [19] 59 µM
not listed: [20]
inactive: all other assays above

CC(C)CC(C)(O)C#CC(C)(O)CC(C)C (stereo not given)
active: [3] 68.2 µM | [19] 50 µM
not listed: [9] | [10] | [12] | [20]
inactive: all other assays above

C=CCCCCCCCCC(=O)O
active: [4] 36.5 µM | [19] 50 µM
not listed: [20]
inactive: all other assays above

CC[C@H]1CC[C@H](NCc2cc3c(cc2OC)[C@H]2C[C@H]2C(=O)N3C)[C@H](c2ccccc2)N1
active: [9] 6.19 µM | [10] 7.37 µM | [13] 57.7 µM | [19] 37.6 µM
not listed: [16] | [20]
inactive: all other assays above

Cc1c(-c2cccnc2)c2ccccc2n1CCCCC(=O)O
inactive: [1] | [2] | [4] | [5] | [12] | [13] | [14] | [15] | [17] | [18]
active: [11] 7.25 µM | [19] 37.2 µM

COC(=O)c1c(Cl)c(Cl)c(C(=O)OC)c(Cl)c1Cl
active: [6] 16.1 µM | [8] 50 µM | [9] 27.4 µM | [19] 50 µM
not listed: [14] | [20]
inactive: all other assays above

CCCCCCCCO
not listed: [4] | [6] | [9] | [16] | [20]
inactive: all other assays above

CCCCCCCCCCCCCCCO
inactive: [1] | [2] | [4] | [5] | [12] | [13] | [14] | [15] | [17] | [18]
active: [11] 14.8 µM | [19] 30.8 µM

Cn1c(=O)cc(Oc2ccc(F)cc2F)c2cnc(NCC(C)(C)O)nc21
active: [3] 8.38 µM | [19] 11.9 µM
not listed: [16] | [20]
inactive: all other assays above

Oc1ccc2c(c1)-c1ccccc1C2
inactive: [1] | [2] | [12] | [13] | [15] | [17] | [18]
active: [3] 40 µM | [4] 33.7 µM | [5] 13.5 µM | [20] 42.3 µM | [6] 11.5 µM | [7] 81.5 µM | [8] 30.3 µM | [11] 30.8 µM | [19] 10.5 µM

CCOC(=O)c1ccc(C2CCC(NC[C@H](O)COc3ccc(O)c(NS(C)(=O)=O)c3)CC2)cc1 (stereo not given in full)
active: [3] 2.78 µM | [4] 2.95 µM | [5] 5.6 µM | [6] 9.35 µM | [8] 2.84 µM | [11] 2.61 µM | [19] 73.3 µM
not listed: [9] | [10] | [20]
inactive: all other assays above

Fc1ccccc1[C@@H](F)COC1CCC(Nc2ncnc3[nH]ncc23)CC1 (stereo not given in full)
active: [3] 5 µM | [4] 5 µM | [5] 3.91 µM | [6] 1.41 µM | [7] 5 µM | [13] 50 µM | [15] 31.8 µM | [16] 86.4 µM | [17] 37.3 µM | [18] 31.9 µM | [19] 94.7 µM
inactive: [1] | [2] | [20] | [8] | [11] | [12] | [14]

COc1ccc(-n2nc(C(F)F)cc2-c2ccc(S(C)=O)cc2)cc1 (stereo not given)
active: [19] 60.3 µM
not listed: [9] | [10] | [20]
inactive: all other assays above
